Data published in PubChem BioAssay AID1159580 (chemical genetic matrix, 2015).
“And” between values parts separate entries of the source, which are not always exact repeats. Equal entries are not always repeated. Out of some 5,500 compounds screened, about 2,000 (36%) were called active. Roughly 18% stayed inconclusive and do not appear here. No stated cut-off is given here; in the data, active means normalized growth mostly below about 0.91 (no sharp cut-off); inconclusive means no clear call, values can overlap the other calls; inactive means mostly above about 0.92. The list shows a part of the results.

Experiment: chemical genetic growth profiling, strain panel (AID 1159580);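 further: tested at 20 µM; growth read once vehicle control cultures reached saturation at 30 °C; 1 = growth at the plate median or of vehicle wells; lower values mean less growth of the strain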
Conditions: S. cerevisiae deletion strains, growth OD

Measured: normalized growth

Nc1ccc(C(=O)O)c(O)c1
inactive: locus YAL021C, strain ccr4, active compounds read low 0.972 | locus YAL026C, strain drs2, active compounds read low 1 | locus YAL030W, strain snc1, active compounds read low 1 | locus YBL061C, strain skt5, active compounds read low 0.989 | locus YBR009C, strain hhf1, active compounds read low 1.02 | locus YBR021W, strain FUR4, active compounds read low 1.01 | locus YBR023C, strain chs3, active compounds read low 0.984 | locus YBR171W, strain sec66, active compounds read low 0.98 | locus YBR229C, strain ROT2, active compounds read low 1 | locus YBR231C, strain swc5, active compounds read low 1 | locus YBR279W, strain paf1, active compounds read low 0.996 | locus YCL011C, strain gbp2, active compounds read low 0.991 | locus YCL016C, strain dcc1, active compounds read low 0.965 | locus YCL029C, strain bik1, active compounds read low 0.997 | locus YCL061C, strain MRC1, active compounds read low 0.979 | locus YCL069W, strain vba3, active compounds read low 0.99 | locus YCR088W, strain abp1, active compounds read low 0.997 | locus YDL005C, strain med2, active compounds read low 0.989 | locus YDL035C, strain GPR1, active compounds read low 1.02 | locus YDL040C, strain nat1, active compounds read low 0.99 | locus YDL074C, strain BRE1, active compounds read low 1.01 | locus YDL101C, strain DUN1, active compounds read low 1.01 | locus YDL134C, strain PPH21, active compounds read low 1 | locus YDL185W, strain tfp1, active compounds read low 1 | locus YDL192W, strain arf1, active compounds read low 0.994 | locus YDR001C, strain nth1, active compounds read low 0.989 | locus YDR069C, strain doa4, active compounds read low 1 | locus YDR101C, strain arx1, active compounds read low 1.01 | locus YDR137W, strain rgp1, active compounds read low 0.959 | locus YDR150W, strain NUM1, active compounds read low 1.01 | locus YDR159W, strain sac3, active compounds read low 1.02 | locus YDR162C, strain NBP2, active compounds read low 1.01 | locus YDR195W, strain ref2 0.996 | locus YDR297W, strain sur2, active compounds read low 1.01 | locus YDR318W, strain mcm21, active compounds read low 1.01 | locus YDR334W, strain swr1, active compounds read low 0.98 | locus YDR335W, strain msn5, active compounds read low 0.993 | locus YDR388W, active compounds read low 1 | locus YDR392W, strain spt3, active compounds read low 0.931 | locus YDR502C, strain sam2, active compounds read low 0.998 | locus YEL003W, strain gim4, active compounds read low 1.02 | locus YEL037C, strain rad23, active compounds read low 1 | locus YEL061C, strain CIN8 (second series), active compounds read low 0.994 | locus YEL061C, strain CIN8, active compounds read low 1.01 | locus YER015W, strain faa2, active compounds read low 0.999 | locus YER016W, strain bim1, active compounds read low 1 | locus YER110C, active compounds read low 1 | locus YER111C, strain swi4, active compounds read low 0.984 | locus YER155C, strain BEM2 (second series), active compounds read low 1 | locus YER155C, strain BEM2, active compounds read low 1 | locus YER167W, strain BCK2, active compounds read low 1.01 | locus YFR010W, strain ubp6, active compounds read low 1 | locus YGL078C, strain dbp3, active compounds read low 0.995 | locus YGL086W, strain mad1, active compounds read low 0.997 | locus YGL167C, strain pmr1, active compounds read low 0.992 | locus YGL173C, strain kem1, active compounds read low 0.99 | locus YGL227W, strain vid30, active compounds read low 0.991 | locus YGL240W, strain doc1, active compounds read low 0.997 | locus YGL248W, strain PDE1, active compounds read low 0.999 | locus YGL253W, strain hxk2, active compounds read low 0.978 | locus YGR135W, strain pre9, active compounds read low 0.993 | locus YGR252W, strain gcn5, active compounds read low 0.959 | locus YHR013C, strain ard1, active compounds read low 0.961 | locus YHR027C, strain rpn1, active compounds read low 0.997 | locus YHR030C, strain SLT2, active compounds read low 0.974 and 1.01 and 1.07 | locus YHR079C, strain IRE1 (second series), active compounds read low 1 | locus YHR079C, strain IRE1, active compounds read low 1.02 and 1.04 | locus YHR094C, strain hxt1, active compounds read low 0.997 | locus YHR129C, strain ARP1, active compounds read low 1.01 | locus YHR142W, strain chs7, active compounds read low 0.964 | locus YHR200W, strain rpn10, active compounds read low 0.999 | locus YIL066C, strain RNR3, active compounds read low 1.03 | locus YIL073C, strain SPO22, active compounds read low 1.04 | locus YIL125W, strain kgd1, active compounds read low 1 | locus YIR030C, strain dcg1, active compounds read low 1 | locus YJL092W, strain hpr5, active compounds read low 0.984 | locus YJL095W, strain BCK1 (second series), active compounds read low 0.997 | locus YJL095W, strain BCK1, active compounds read low 0.994 and 1.01 and 1.04 | locus YJL115W, strain asf1, active compounds read low 0.99 | locus YJL129C, strain trk1, active compounds read low 0.968 | locus YJL134W, strain LCB3, active compounds read low 1.01 | locus YJL154C, strain vps35, active compounds read low 0.99 | locus YJL164C, strain tpk1, active compounds read low 1.01 | locus YJL166W, strain qcr8, active compounds read low 0.962 | locus YJL168C, strain set2, active compounds read low 1 | locus YJL187C, strain SWE1 (second series), active compounds read low 1.01 | locus YJL187C, strain SWE1, active compounds read low 0.999 | locus YJR043C, strain POL32, active compounds read low 1.01 | locus YJR066W, strain TOR1, active compounds read low 0.963 and 0.985
